Read-outs that look alike come from different tables or passages of the source. The whole screen tested about 13,000 compounds, of which about 3,200 (25%) showed an effect of 50% or more. The list shows a part of the results.

This assay concerns P. falciparum stage V gametocytes. Set-up: BacTiter-Glo ATP luminescence viability of purified stage V gametocytes in 384-well plates, per cent inhibition versus DMSO. To be noted: 48 h, 5 µM, inhibitor.

Regarding `COc1ccc2nccc([C@@H](O)CN3CCC(NCc4ccc5cccc(O)c5n4)CC3)c2c1` [TCMDC-140715], the “% Inhibition” value is reported as -19.01%. The same measure, in the same setting: then `COc1ccc(NS(=O)(=O)c2cccc(C(=O)Nc3ccc(C(F)(F)F)cc3)c2)cc1N1CCN(CC(C)C)CC1` [TCMDC-141780], with -61.2%; and `COC(=O)c1cccc(NC(=O)NCCNc2ccnc(Nc3ccc(F)cc3)n2)c1` [TCMDC-133642], with 41.44%.

Turning to `O=C(Nc1nccs1)c1cn(-c2ccccc2)nc1-c1ccc(Cl)s1` [TCMDC-123623], the “% Inhibition” value is listed as 9.788%. With `Cc1cc(F)ccc1-c1nc(NCCCN2CCCC2=O)nc2c1ccc(=O)n2-c1c(F)cccc1F` [TCMDC-141433], the “% Inhibition” value is listed as -74.9%. Take `CCCCCC(C)N=C(Nc1ccc(C#N)cc1O)Nc1cccc(Cl)c1Cl` (centres unmarked) [TCMDC-140222]: the “% Inhibition” value stood at -21.37%. For `COC(=O)c1ccc(NC(=O)Nc2cccc(CCNCc3ccccc3)c2)cc1` [TCMDC-141910], the “% Inhibition” value amounted to 76.66%. As to `CCCN1CCN(c2ccc(NS(=O)(=O)c3ccc(C(=O)Nc4ccc(Cl)cc4)cc3)cc2)CC1` [TCMDC-136351], the “% Inhibition” value came to 71.9%.

With `Cc1ncsc1CCN1C(=O)CC2(C1=O)C(=O)N(Cc1ccccc1)c1ccc(Cl)cc12` (centres unmarked) [TCMDC-136701], the “% Inhibition” value worked out at 2.069%.

In the case of `COc1ccc2nc(Nc3nc4ccncc4[nH]3)sc2c1` [TCMDC-131950], the “% Inhibition” value worked out at 20.19%. Turning to `COc1ccc(CNC2CCN(C)CC2)cc1-c1ccc(S(=O)(=O)NCc2ccccc2)c(F)c1` [TCMDC-132262], the “% Inhibition” value is 59.53%. With `CN(C)c1ccc(-c2csc(C(=O)NCC3CCN(CC4CCCCC4)C3)c2)cc1.O=C(O)C(F)(F)F` (stereo not drawn) [TCMDC-134424], the “% Inhibition” value was found to be 97.4%. On to `Cc1ccccc1CNC(=O)Nc1cccc(-c2csc(N=C(N)N)n2)c1` [TCMDC-139553], for which the “% Inhibition” value is reported as 79.76%. Consider `FC(F)(F)c1ccc(NC(=S)N2CCC(CN3CCC(c4c[nH]c5ccccc45)CC3)CC2)cc1` [TCMDC-140191], for which the “% Inhibition” value came out at 5.954%. For the molecule `N#Cc1cc(C(=O)Nc2ccccc2)c(N)nc1SCC(=O)NC(c1ccccc1)c1cccs1` (stereo not drawn) [TCMDC-124880], the “% Inhibition” value was found to be -24.84%. The same measure, in the same setting: then `Cc1nc2nc(N)nc(N)c2c(C)c1Cc1ccccc1I` [TCMDC-137243], with -2.242%. With `Cc1ccc(-c2ccc3c(c2)C=C(C(=O)NC2CCN(CCNC(=O)c4cccs4)CC2)CCC3)cc1` [TCMDC-141949], the “% Inhibition” value is -0.2388%. With `CC(C)N1CCN(C(CN2CCN(CCCOc3cccc(F)c3)CC2)c2ccc(F)cc2)CC1` (centres unmarked) [TCMDC-135493], the “% Inhibition” value is 99.24%.

Regarding `c1ccc(C(c2cccs2)N2CCN(Cc3ccc(OCCCN4CCCCC4)cc3)CC2)cc1` (stereo not drawn) [TCMDC-141954], the “% Inhibition” value is given as 38.42%. As to `COC(=O)c1ccc2nc(-c3cc(-c4cccc(-c5ccccc5)c4)cnc3N)[nH]c2c1` [TCMDC-135320], the “% Inhibition” value is listed as -16.97%. In the case of `CCOC(=O)c1ccc(NC(=O)Nc2ccc(-c3ccc(-c4nc5ccccc5[nH]4)cc3)cc2)cc1` [TCMDC-133265], the “% Inhibition” value is listed as -0.3523%. In the case of `Cc1cc(-c2ccc(CNC3Cc4ccccc4C3)cc2)ccc1S(=O)(=O)NCCN1CCCC1` [TCMDC-132243], the “% Inhibition” value is recorded as 88.03%. Consider `CCCCCCn1c(Sc2ccc(C#N)c([N+](=O)[O-])c2)nnc1-c1cccc(Cl)c1` [TCMDC-135594], for which the “% Inhibition” value is on record as 24.59%. On to `O=S(=O)(NCCN1CCCC1)c1cccc(-c2cccc(CNCCc3cccs3)c2)c1` [TCMDC-132378], for which the “% Inhibition” value was determined as 78.26%. As for `c1cc(CNC2CCN(CC3CCCCC3)CC2)cc(-n2ccnc2)c1` [TCMDC-141657], the “% Inhibition” value is reported as 70.67%. `CCOc1ccc2nccc([C@@H](O)[C@@H]3C[C@@H]4CCN3C[C@@H]4CC)c2c1` [TCMDC-125547]: for the setting “% Inhibition”, the “% Inhibition” value was -52.19%.

Consider `O=C1CCCN1CCCNCc1ccc(-c2ccc(-c3nc4ccc(F)cc4[nH]3)s2)cc1` [TCMDC-132756], for which the “% Inhibition” value was -11.94%. On to `OC(CNCc1ccccc1OCc1ccccc1)c1cc(Br)cs1` (centres unmarked) [TCMDC-140398], for which the “% Inhibition” value is 22.96%. Take `Cc1cc(NC(=O)Nc2ccc(Oc3ccccc3)cc2)c2ccccc2n1` [TCMDC-134657]: the “% Inhibition” value was -9.366%. As for `CCCc1c(C(=O)NC2CCC(CN3CCC(c4c[nH]c5ccccc45)CC3)CC2)cnn1-c1ccccc1` (centres unmarked) [TCMDC-139954], the “% Inhibition” value is given as 89.66%. On to `COc1ccc2nccc([C@@H](O)CN3CCC(NC(=O)C(c4cc5ccccc5o4)N4CCN(c5ccccc5)CC4)CC3)c2c1` (some centres unmarked) [TCMDC-140989], for which the “% Inhibition” value is listed as 28.59%. Consider `CC(C)(C)C(=O)Nc1ccc(C(=O)Nc2cccc(-c3nc4ccccc4[nH]3)c2)cc1` [TCMDC-123720], for which the “% Inhibition” value worked out at -0.3051%.

In the case of `Cc1cnc(NCC2CCCCC2)nc1NCC(=O)Nc1ccccc1` [TCMDC-134753], the “% Inhibition” value is recorded as -41.32%. Regarding `CC(=O)Nc1ccc(C(=O)NC2CCN(c3ccnc4cc(Cl)ccc34)CC2)cc1` [TCMDC-133572], the “% Inhibition” value was 1.937%. With `CCN(CC)CCON=Cc1cc(C)c2[nH]c3ccc(OCc4ccccc4)cc3c2c1C` [TCMDC-132058], the “% Inhibition” value came out at -17.27%. As to `O=[N+]([O-])c1ccc(C2=NN(S(=O)(=O)c3c(Cl)cc(Cl)cc3Cl)CCCC2)cc1` [TCMDC-135423], the “% Inhibition” value is -33.18%. Regarding `Cc1ccc(CNC(=O)[C@H](Cc2ccccc2)Nc2cc(C)nc(NCCc3ccc(F)cc3)n2)cc1` [TCMDC-134788], the “% Inhibition” value is 66.59%.

With `Cc1ccccc1C1CCN(C2CCC(NC(=O)c3ccc(-c4cccc(C(F)(F)F)c4)o3)CC2)CC1` (stereo not drawn) [TCMDC-134108], the “% Inhibition” value is 57.44%.

For the molecule `CCOCCCNc1ncc(-c2ccsc2)c(-c2nc(C)cs2)n1` [TCMDC-124842], the “% Inhibition” value was 18.59%. On the same count and under the same terms, the value for `CCCCc1ccc(NC(=O)Nc2cccc(CCNCc3ccccc3)c2)cc1` [TCMDC-141911] was -36.83%. For `CC(C)c1ccc(CN2CCC(CNC(=O)c3cc(-c4cccc(C(F)(F)F)c4)cs3)C2)cc1` (stereo not drawn) [TCMDC-134435], the “% Inhibition” value is recorded as 101.9%. Consider `COc1ccc(CNCc2cccc(-c3ccc(-c4nc5ccccc5[nH]4)cc3)c2)cc1.O=C(O)C(F)(F)F` [TCMDC-132718], for which the “% Inhibition” value stood at 76.66%. Take `CN(C)CCNc1ncnc2c1[nH]c1ccc(Cl)cc12` [TCMDC-124582]: the “% Inhibition” value was 1.888%.

As for `COc1cc(C2CCN(CCCCNC(=O)c3ccc(NC(=O)c4cc(C(F)(F)F)cc(C(F)(F)F)c4)cc3)CC2)ccc1OC(C)C` [TCMDC-138285], the “% Inhibition” value is recorded as 55.31%.

One may read the % Inhibition as the drop in the measured response relative to a control, in per cent.
